# Measured values reported in PubChem BioAssay AID1745847 (National Center for Advancing Translational Sciences (NCATS), 2022).
# In all, about 2,100 compounds went through this assay and about 670 (32%) were called active. Inconclusive results (about 50%) are left out. The list shows a part of the results. A number with no mark means an inactive call. Calls come from the whole dose curve; as a rule, active = well fitted inhibition curve with a large enough effect; inconclusive = small, poorly fitted or top-dose-only effect; inactive = no such curve, though single readings can be large or run the other way.
# Assay: CMV-Luciferase Counterscreen for Inhibitors of ATXN expression; note: nearly all actives have a fitted effect of over 55% in size
# Conditions: HEK-293 CMV-luciferase reporter, luminescence, 24 h; series mostly up to 57.5 µM; activity change, negative = inhibition: at the top concentration
# From the text: PI: Daniel Scoles Ph.D. University of Utah School of Medicine, Salt Lake City, Utah MLPCN Grant: NS073009 Spinocerebellar ataxia type 2 (SCA2) is a multisystem neurodegenerative disease caused by a dominantly acting mutation leading to expansion of a polyQ domain in the ataxin-2 protein (ATXN2). SCA2 patients develop progressive ataxia and later lose function in other neuronal systems. Prominent parkinsonian signs develop in some patients. Like many neurodegenerative disorders, no symptomatic or disease-modifying treatments are known. The primary objective of the proposed research is to identify compounds inhibiting ATXN2 expression and to test them for efficacy in SCA2 mouse models. We have developed a cell-based assay paired with an in vivo mouse model using identical luciferase expression constructs. This approach takes advantage of an ATXN2-luciferase transgene, with the luciferase gene flanked by the upstream and downstream portions of the ATXN2 gene. Here we describe a 5-7 dose quantitative high thoroughput screen (qHTS) for compounds lowering ATXN2 expression. We screened the NIH Molecular Libraries Small Molecule Repository (MLSMR) and NCGC's mechanistically annotated (MIPE) and drug repurposing (NPC) collections of compounds for lowering expression of an ATXN2-luciferase reporter in HEK-293 cells. The assay is a multiplexed cell viability assay to ensure target reduction in the absence of cytotoxicity. Secondary qHTS assays included a CMV-luciferase reporter expressed in HEK-293 cells as well as a biochemical assay using recombinant luciferase to detect inhibitors of the reporter enzyme. Compounds that inhibit ATXN2 expression but is not cytotoxic were selected for confirmatory and secondary screens.
# PROTOCOL TABLE (as described by Inglese J, Shamu CE and Guy RK. 2007) SEQUENCE No. (e.g., 1, 2, 3, etc.); PARAMETER (e.g., Cells, Incubation, Reagent, etc.); VALUE; DESCRIPTION. 1; Cells; 4 uL; white, solid bottom, 1536-well Greiner assay plate. 2; Incubation; 2 hr; 37 degree C in 5% humidified CO2. 3; Compounds; 23 nL; Kalypsis pintool (Wako USA) equipped with a 1536-well pin head. 4; Incubation; 24 hr; 37 degree C in 5% humidfified CO2. 5; Reagent; 1 uL; Gly-Phe-7-Amino-4-trifluoromethylcoumarin. 6; Incubation; 30 min; 37 degree C in 5% humidfified CO2. 7; Detection; Fluorescence; Viewlux plate reader (PerkinElmer). 8; Reagent; 3 uL; SteadyGlo luciferase solution (Promega). 9; Incubation; 5 min; room temperature. 10; Detection; Luminescence; ViewLux plate reader (PerkinElmer). NOTES (numbers refer to Sequence numbers above) 1. HEK-293 cells expressing CMV-luciferase reporter (designated as SC cells) were suspended in phenol-red free DMEM and dispensed in assay plates using a Multidrop Combi dispenser (Thermo Fisher Scientific). 2. Assay plates were incubated. Evaporation was prevented by covering assay plates with metal lids containing holes to allow gas diffusion. 3. Compounds were added in a dose response manner with the final concentrations of 57, 11.4, 2.28, 0.46, 0.091, 0.018, 0.0037 uM. Vehicle-only plates, with DMSO being pin-transferred to columns 5-48, were inserted uniformly at the beginning and the end of each library to monitor and record any shifts in assay performance. 5. 125 uM Gly-Phe-7-Amino-4-trifluoromethylcoumarin (MP Biomedicals) working concentration was used at a final concentration of 25 uM. 7. To assess cell viability; the assay plates were read using the ViewLux high-throughput CCD imager (PerkinElmer), wherein single end-point fluorescence measurement was acquired (excitation 405/10; emission 540/25 nm). 8. Detection reagent SteadyGlo Luciferase (Promega) was added to the assay plate. 10. Luminescence is then measured on the ViewLux imager equipped with a clear emission filter using a 2 sec exposure. […]
# % is set by controls: 0 for no effect and ±100 for the full control effect; potency is the fitted concentration of half-maximal effect.
SMILES,"activity change, negative = inhibition",Potency
Fc1ccc2[nH]c3c(NCc4ccccc4)ncnc3c2c1,–,0.631 µM (active)
CC(=NNC(=O)c1ccncc1)c1ccc(O)cc1O,–,11.2 µM (active)
N#Cc1ccccc1NC(=O)C1SC(=Nc2ccccc2)C(C(=O)Nc2ccc(Cl)cc2)=C1N (centres undefined),-20.6% [at 11.4 µM],–
O=S(=O)(c1ccc2c(c1)OCCO2)N1CCC(c2nc3ccc(Cl)cc3[nH]2)CC1,–,3.98 µM (active)
Cc1nc2ccc(NC(=O)c3ccc(S(=O)(=O)N(C)c4ccccc4)cc3)cc2s1,–,3.98 µM (active)
C/C(=N\NC(=O)C1CCCN(S(=O)(=O)c2ccccc2)C1)c1ccccn1 (centres undefined),–,1.41 µM (active)
CC(=O)c1ccc(N2CCc3ccccc3C2)c([N+](=O)[O-])c1,-14%,–
COC(=O)c1ccc(C(=O)Nc2cc(Cl)ccc2Cl)cc1NC(=O)c1ccc(N(C)C)cc1,-1.02% [at 11.4 µM],–
Cc1ccc(C(C[N+](=O)[O-])Sc2ccc(N)cc2)cc1 (centres undefined),52% [at 11.4 µM],–
CN(C)CCCNc1nc2cc(-c3cccc(Cl)c3)sc2c(=O)n1C,-10.1%,–
CCOC(=O)c1sc2nc(CSc3ccccc3)nc(NCCN(C)C)c2c1C,-27.1%,–
Cc1ccnn1CC(=O)N/N=C/c1ccc([N+](=O)[O-])s1,–,15.8 µM (active)
CCOC(=O)C1CCN(C(=O)c2c(C)oc3c2C(=O)c2ccccc2C3=O)CC1,–,12.6 µM (active)
COc1ccc(-n2c(-c3ccc(Cl)cc3)c[n+]3c2CCCCC3)cc1,–,12.6 µM (active)
Oc1ccc2ccccc2c1/C=C/c1ccc2c(Br)cc(Br)c(O)c2n1,–,3.16 µM (active)
CCc1cc[n+](C2=C([O-])c3ccccc3C(=O)/C2=N\S(=O)(=O)c2cccs2)cc1,–,20 µM (active)
COC(=O)C1=C(C)N(Cc2ccccc2)C(=NCCc2cccnc2)N[C@H]1c1ccc(Br)cc1,–,28.2 µM (active)
COc1cc2c(O)c3c(c(-c4ccc5c(c4)OCO5)c2cc1OC)C(=O)OC3,16.4% [at 11.4 µM],–
Cc1ccc2c(c1)-c1c(cnn1CC(=O)N1CCCN(Cc3ccccc3F)C1)CO2,-25.8% [at 11.4 µM],–
O=c1cc(N2CCN(c3ccccc3)CC2)[nH]c(=O)n1C1CCCCC1,100%,–
Cc1nc2ccc(NC(=O)c3cccc(S(=O)(=O)N(C)c4ccccc4)c3)cc2s1,–,3.55 µM (active)
CCN(CC)CCNC(=O)c1ccc(NC(=O)c2ccccc2-c2ccc(C(F)(F)F)cc2)cc1,-16.1%,–

SMILES,"activity change, negative = inhibition",Potency
O=C(CN1CC(c2ccccc2)CC1=O)N/N=C/c1cc(Br)ccc1O (centres undefined),–,10 µM (active)
O=c1c2c(nc3c(-c4ccc(Cl)cc4)c[nH]n13)CCCC2,–,0.891 µM (active)
O=C(/C=C/Nc1ccc(S(=O)(=O)Nc2ncccn2)cc1)c1ccc(Cl)c(Cl)c1,-27%,–
CCN1CCN(C(c2ccc(C(F)(F)F)cc2)c2ccc3cccnc3c2O)CC1 (centres undefined),–,14.1 µM (active)
O=C(NN=Cc1ccc(O)cc1O)c1ccccc1NS(=O)(=O)c1cccs1,–,3.16 µM (active)
NC(=S)N1OC[C@@H]2COc3ccc4ccccc4c3[C@@H]21,43.5%,–
CCN(CC)c1ccc(/C=N/NC(=O)Cc2cccs2)c(O)c1,–,2.82 µM (active)
CCN(CC)S(=O)(=O)c1cc(NC(=O)C2CCN(c3ncnc4sc(C)c(C)c34)CC2)ccc1Cl,52%,–
CCn1c2ccccc2c2cc(NC(=O)COC(=O)C3CCC(=O)N3)ccc21 (centres undefined),18.1%,–
CC(=O)NC(c1cccs1)c1cc(Br)c2cccnc2c1O (centres undefined),–,4.47 µM (active)
Cc1cc(C)c2nc(N(CCCN(C)C)C(=O)c3ccc4c(c3)OCCO4)sc2c1,–,28.2 µM (active)
CCN(CC)c1ccc(/C=N/NC(=O)CNC(=O)C2COc3ccccc3O2)c(O)c1 (centres undefined),–,0.398 µM (active)
S=C(Nc1ccccc1)Nc1ccc(OCc2ccc(Cl)cc2Cl)cc1,–,3.55 µM (active)
COc1cccc(C(NC(C)=O)c2ccc3cccnc3c2O)c1 (centres undefined),–,2.82 µM (active)
OCCN1CCN(C(=S)c2ccc(-c3ccccc3)cc2)CC1,–,2.51 µM (active)
NC(=O)Cn1c(=O)n(CCc2ccccc2)c(=O)c2c3c(sc21)CCCC3,10.9%,–
COc1cc(OC)cc(-c2cc3nc(C)c(CCC(=O)NCc4ccccc4)c(C)n3n2)c1,–,11.2 µM (active)
Cc1cccc(/C=C/C(=O)c2ccc([N+](=O)[O-])o2)c1,–,3.55 µM (active)
CCN(Cc1ccccc1)S(=O)(=O)c1ccc(C(=O)Nc2nnc(C3CC3)o2)cc1,–,2.24 µM (active)
CCCCCn1c(=O)c2ccccc2n2c(CCl)nnc12,–,25.1 µM (active)
CC(=O)Oc1ccc(N(C(C)=O)S(=O)(=O)c2cccs2)c2ccccc12,–,25.1 µM (active)
O=C(N/N=C(\Cc1ncc[nH]1)c1ccccc1)c1cccnc1,–,3.98 µM (active)
